Laboratory results reported in PMC13083723 (Patterns, 2026).
The campaign covered roughly 5,400 compounds. About 190 (3.5%) showed an effect of 50% or more. Shown is part of a subset that was picked to be rich in strong results. Non-standard residues stand in square brackets, D forms with d. Residues, ends and D or L forms follow the SMILES beside them. NMeF = CN[C@@H](Cc1ccccc1)C(=O)O

test system: Vero-E6; test: primary screen, phospholipidosis by LipidTOX staining; higher = more effect of the substance; details: 10 µM
In short: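 Drug-induced phospholipidosis detected with HCS LipidTOX Red reagent in Vero-E6 cells. Compounds tested at 10 μM, with amiodarone (10 μM) as positive control and DMSO (0.1 v/v %) as vehicle.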

Structure (SMILES) | result_ITMP [%]
CNC(=O)c1ccccc1Nc1nc(Nc2ccc3c(c2OC)CCC[C@H](N2CCN(CCO)CC2)C3)ncc1Cl | 139
N[C@@H](CSS(=O)(=O)[O-])C(=O)O | -1.62
c1ccc(CCCN2CCN(CCOC(c3ccccc3)c3ccccc3)CC2)cc1 | 15
COc1ccccc1N1CCN(CCCCNC(=O)c2ccc3ccccc3c2)CC1 | 34.4
CCCCC(CC)CCC(CC(C)C)OS(=O)(=O)[O-] (centres unmarked) | -1.42
Cc1ccc(OC[C@@H](O)[C@H](C)NC(C)C)c2c1CCC2 (racemic) | 10.4
CN[C@H]1CC[C@@H](c2ccc(Cl)c(Cl)c2)c2ccccc21 | 56.1
Nc1nnc2[nH]c3ccccc3nc1-2 | -7.77
Nc1ncnc2c1c(-c1cccc(OCc3ccccc3)c1)cn2C1CC(CN2CCCC2)C1 (stereo in doubt) | 41.5
CCN[C@@H](C)Cc1cccc(C(F)(F)F)c1 | 3.76
Cc1ccc(Oc2ccccc2-c2csc(NC3=NCCCN3)n2)c(C)c1 | 6.61
CSCC[C@H](NC(=O)[C@H](CC(C)C)NC(=O)[C@@H](Cc1c[nH]c2ccccc12)NC(=O)[C@H](Cc1ccccc1)N(C)C(=O)[C@@H](Cc1c[nH]c2ccccc12)NC(=O)[C@@H](N)CCCN=C(N)N)C(N)=O (H-R[dW][NMeF][dW]LM-NH2) | -1.85
O=C(O)COc1nn(Cc2ccccc2)c2ccccc12 | 0
CN1C2C=C(c3sccc3Br)CC1CC2 (centres unmarked) | 6.82
COc1cc(N)c(Cl)cc1C(=O)OCCN1CCCCC1 | -1.25
CCn1c2ccccc2c2cc(CNC)ccc21 | 73.3
CCCCN(CCCC)CC(O)c1cc(Cl)cc2c1-c1ccc(Cl)cc1/C2=C/c1ccc(Cl)cc1 (centres unmarked) | -0.63
CCN(CC)CCCCNc1ncc2cc(-c3c(Cl)cccc3Cl)c(NC(=O)NC(C)(C)C)nc2n1 | 69.2
C[C@H]1[C@H](OC(=O)CCC(=O)O)O[C@@H]2O[C@@]3(C)CC[C@H]4[C@H](C)CC[C@@H]1[C@@]24OO3 | 7.77
O[C@H]1[C@H]2[C@H](O)CCCN2C[C@H]1O | 0.57
NCC(O)(CS(=O)(=O)O)c1ccc(Cl)cc1 (centres unmarked) | -4.58
Cc1nnc(SCC2=C(C(=O)[O-])N3C(=O)[C@@H](NC(=O)Cn4cnnn4)[C@H]3SC2)s1 | -0.51
CNCCCN1c2ccccc2CCc2ccccc21 | 36.6
CO[C@@]1(NC(=O)C(C(=O)[O-])c2ccc(O)cc2)C(=O)N2C(C(=O)[O-])=C(CSc3nnnn3C)CO[C@@H]21 (some centres unmarked) | -4.09
O=C(CN1C2=NCCN2c2ccccc21)c1ccc(-c2ccccc2)cc1 | 53.9
Clc1ccc(C(OCCN2CCCCC2)c2ccccc2)cc1 (centres unmarked) | 63.9
NC(=O)c1cc[n+](CC2=C(C(=O)[O-])N3C(=O)[C@@H](NC(=O)[C@@H](c4ccccc4)S(=O)(=O)[O-])[C@H]3SC2)cc1 | 4.59

Structure (SMILES) | result_ITMP [%]
c1cc2c(cc1[C@H]1OC[C@H]3[C@@H]1CO[C@@H]3c1ccc3c(c1)OCO3)OCO2 | -6.11
COc1cccc([C@@H](C)NCCCc2ccccc2Cl)c1 | 70.1
NC(N)=NCCC[C@@H](N)C(=O)N[C@@H](CCCN=C(N)N)C(=O)N1CCC[C@H]1C(=O)N1C[C@H](O)C[C@H]1C(=O)NCC(=O)N[C@@H](Cc1cccs1)C(=O)N[C@@H](CO)C(=O)N1Cc2ccccc2C[C@@H]1C(=O)N1[C@H](C(=O)N[C@@H](CCCN=C(N)N)C(=O)O)C[C@@H]2CCCC[C@@H]21 | -1.28
CN(C)CCCn1cc(C2=C(c3c[nH]c4ccccc34)C(=O)NC2=O)c2ccccc21 | -0.11
C[C@H]1CC2C([C@@H](O)C[C@@]3(C)C2CC[C@]3(O)C(=O)COC(=O)CCC(=O)[O-])[C@@]2(C)C=CC(=O)C=C12 (some centres unmarked) | -6.49
COc1cc(N2CCOCC2)ccc1Nc1ncc(Cl)c(Nc2ccccc2NS(C)(=O)=O)n1 | 51.4
O=c1nc[nH]c2c([C@@H]3N[C@H](CO)[C@@H](O)[C@H]3O)c[nH]c12 | -0.15
N[C@H]1CC[C@H](N[C@@H]2C[C@H]2c2ccccc2)CC1 | 65.7
O=C(O)CCCCN(CCc1ccccc1OCc1ccc(CCc2ccccc2)cc1)Cc1ccc(C(=O)O)cc1 | 0.2
CCCCCCCCCCCCCCCC(=O)OC[C@@H](NC(=O)C(Cl)Cl)[C@H](O)c1ccc([N+](=O)[O-])cc1 | -1.35
CNC(=O)[C@@H](c1ccccc1)N1CCc2cc(OC)c(OC)cc2[C@@H]1CCc1ccc(C(F)(F)F)cc1 | 1.25
O=C(Nc1ccccc1)Nc1ccc(-c2ccc(C(=O)[C@@H]3CCC[C@H]3C(=O)O)cc2)cc1 [R4A_0000400_001 / SPE_K28861668] | -3.95
CCOc1cc2ncc(C#N)c(Nc3ccc(F)c(Cl)c3)c2cc1NC(=O)/C=C/CN(C)C | 73.9
C=C1C(=O)O[C@H]2[C@H]1CC/C(C)=C/CC[C@@]1(C)O[C@@H]21 [R4A_0002204_002 / SPE_K34851558] | 16.6
COc1cc2c(Nc3ccc(NC(=O)c4ccccc4)cc3)ncnc2cc1OCCCN1CCOCC1 | -3.61
c1ccc(CNc2nc(NCc3ccccc3)c3ccccc3n2)cc1 | 58.9
O=C([O-])CCCCCCCCC(=O)[O-] | -5.98
C[C@@H]([C@H](O)c1ccc(O)cc1)N1CCC(Cc2ccccc2)CC1.C[C@H]([C@@H](O)c1ccc(O)cc1)N1CCC(Cc2ccccc2)CC1 | 8.99
Cc1c(C(=O)Nc2ccc(N3C[C@@H](C)O[C@@H](C)C3)nc2)cccc1-c1ccc(OC(F)(F)F)cc1 | -6.29
C[N@+]12CCCC[C@@H]1CCC(=C(c1cccs1)c1cccs1)C2 (racemic) | -3.77
O[C@@H]1CO[C@H]2[C@@H]1OC[C@@H]2O | -0.79
CCS(=O)(=O)N1CCN(c2ccc(Nc3ncc(C(N)=O)c(NC4CC4)n3)cc2)CC1 | 1.28
CCN(CCO)CCCOc1ccc2c(Nc3cc(CC(=O)Nc4cccc(F)c4)n[nH]3)ncnc2c1 | -2.36
COCCOc1ccc2c(c1)ncn2-c1ccc2cccc(N3CCC(N)CC3)c2n1 | 62.5
Nc1ncnc2[nH]cnc12 | -2.75
CC[C@]1(O)C[C@H]2C[N@](CCc3c([nH]c4ccccc34)[C@@](C(=O)OC)(c3cc4c(cc3OC)N(C)[C@H]3[C@@](O)(C(N)=O)[C@H](O)[C@]5(CC)C=CCN6CC[C@]43[C@@H]65)C2)C1 | 9.74
Cc1cc(-c2ccc(/N=N/c3ccc4c(S(=O)(=O)[O-])cc(S(=O)(=O)[O-])c(N)c4c3O)c(C)c2)ccc1/N=N/c1ccc2c(S(=O)(=O)[O-])cc(S(=O)(=O)[O-])c(N)c2c1O | 10.1

Structure (SMILES) | result_ITMP [%]
CC(C)(C)[C@]1(O)C[C@@H]2OC(=O)C[C@@]23C(=O)O[C@@H]2OC(=O)[C@H](O)C213 (some centres unmarked) | -3.55
CCN(CC)CCOc1ccc(Nc2ncc3cc(-c4c(Cl)cccc4Cl)c(=O)n(C)c3n2)cc1 | 24.2
C[C@]12CCC(=O)C=C1CC[C@@H]1[C@@H]2[C@@H](O)C[C@]2(C)C(=O)CC[C@@H]12 | -4.8
CCN(CC)CCOc1ccc(Cc2ccccc2)cc1 | 30.2
Nc1ncnc2c1c(-c1ccc(Oc3ccccc3)cc1)nn2C1CCCC1 | -1.17
C[C@]12CC[C@H](O)CC1=CCC1C2CC[C@]2(C)C(=O)CC[C@@H]12 (some centres unmarked) | 13.7
COc1cc(N2CCC(N3CCN(C)CC3)CC2)ccc1Nc1ncnc(Nc2ccccc2S(=O)(=O)C(C)C)n1 | 44.8
CCOC(=O)Nc1ccc2c(c1)N(C(=O)CCN(CC)CC)c1ccccc1S2 | 12
O=C1[N-]C(=O)C(c2ccccc2)(c2ccccc2)N1 | -1.89
Cc1ccc(C(=O)c2ccc(CC(=O)[O-])n2C)cc1 | -3.18
C[C@H]1Oc2cc(cnc2N)-c2c(nn(C)c2C#N)CN(C)C(=O)c2ccc(F)cc21 [R4A_0001637_001 / SPE_A23124853] | -7.18
C[C@]12CC[C@H](O)CC1=CC[C@@H]1[C@@H]2CC[C@]2(C)C(c3cccnc3)=CC[C@@H]12 | -5.26
N[C@@H]1[C@H]2CN(c3nc4c(cc3F)c(=O)c(C(=O)O)cn4-c3ccc(F)cc3F)C[C@@H]12 | 0.39
OC[C@H]1O[C@@H](O[C@@H]2[C@H](O)[C@@H](O)[C@H](O[C@H]3[C@H](O)[C@@H](O)C(O)O[C@@H]3CO)O[C@@H]2CO)[C@H](O)[C@@H](O)[C@H]1O (some centres unmarked) | 3.95
CC(=O)O[C@@]12CO[C@@H]1C[C@H](O)[C@@]1(C)C(=O)[C@H](O)C3=C(C)[C@@H](O)C[C@@](O)([C@@H](OC(=O)c4ccccc4)[C@H]21)C3(C)C | -5.35
CCCC(=O)c1cc(F)ccc1OCC(O)CNC(C)(C)C (centres unmarked) | 20.3
c1ccc2c(CCNc3ccc(Nc4ccncc4)cc3)c[nH]c2c1 | 74
CN(C)C/C=C/C(=O)Nc1cc2c(Nc3ccc(F)c(Cl)c3)ncnc2cc1O[C@H]1CCOC1 | 108
Cc1cc(Nc2ncnc3ccc(-c4ccc(CNCCS(C)(=O)=O)o4)cc23)ccc1Oc1ccn2ncnc2c1 | 48.5
O=C([O-])c1cc(/N=N/c2ccc(O)c(C(=O)[O-])c2)ccc1O | -2.29
CCS(=O)c1nc(-c2cccc(OCc3ccccc3)c2)cc(C(F)(F)F)n1 (centres unmarked) | -1.04
c1ccc(Cn2c(N3CCNCC3)nc3ccccc32)cc1 | 51.9
Cc1cccc(-c2nc(C(C)(C)C)[nH]c2-c2ccc3nccnc3c2)n1 | -5.96
CC1(S(=O)(=O)[O-])CC(=O)c2ccccc2C1=O (centres unmarked) | -0.84
C[C@H](Oc1cc(-c2cnn(C3CCNCC3)c2)cnc1N)c1c(Cl)ccc(F)c1Cl | 70.2
Cn1cc(C2=C(c3cn(CCCSC(=N)N)c4ccccc34)C(=O)NC2=O)c2ccccc21 | 15.8
